Test results from the supplement of paper PMC10849652.
The full data set covers some 7,900 targets. This sample favours those with a hit. About 0.6% of all pairs of compound and target were hits. Unmarked numbers belong to inactive results.

Legend:
Assay in all cases: log2 fold change, soluble protein after heating vs DMSO (PISA); higher = thermal stabilisation; K562 cells, 10 uM, 30 min; active = over 0.2 and 3.5 SD of the protein, either way, in both replicates (recomputed)
bafetinib = compound: Cc1ccc(NC(=O)c2ccc(CN3CC[C@H](N(C)C)C3)c(C(F)(F)F)c2)cc1Nc1nccc(-c2cncnc2)n1 [bafetinib]
In short: (§1)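 For each measurement, 10 μM compound was applied for 30 min to K562 cells at 2×10^6 cells/mL. Aliquots were heated for 3 min across 48°C-58°C, pooled, and extracted in PBS with 0.5% NP-40 at 4°C; the supernatant after 21,000xg for 90 min was soluble protein. This was quantified by TMTpro 16plex LC-MS/MS with channel sums equalised, and thermal stability was reported relative to control samples from duplicates, on a log2 fold-change scale.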

[1] = compound: Cc1cccc(CC(=O)N2CCc3c2ccc(-c2cn(C)c4ncnc(N)c24)c3F)n1
In short: as §1

nilotinib = compound: Cc1cn(-c2cc(NC(=O)c3ccc(C)c(Nc4nccc(-c5cccnc5)n4)c3)cc(C(F)(F)F)c2)cn1 [nilotinib]
In short: as §1

[2] = compound: Cc1nc(Nc2n[nH]c3c2CN(C(=O)N[C@H](CN(C)C)c2ccccc2)C3(C)C)c2sccc2n1
In short: as §1

dasatinib = compound: Cc1nc(Nc2ncc(C(=O)Nc3c(C)cccc3Cl)s2)cc(N2CCN(CCO)CC2)n1 [dasatinib]
In short: as §1

[3] = compound: Cc1ncc(-c2ccnc(Nc3ccc(S(C)(=O)=O)cc3)n2)n1C(C)C
In short: as §1

[4] = compound: Cn1cc(-c2ccc3c(c2)CCN3C(=O)Cc2cccc(C(F)(F)F)c2)c2c(N)ncnc21
In short: as §1

[5] = compound: Cn1cc(-c2ccc3nnc(C(F)(F)c4ccc5ncccc5c4)n3n2)cn1
In short: as §1

tipifarnib = compound: Cn1cncc1[C@@](N)(c1ccc(Cl)cc1)c1ccc2c(c1)c(-c1cccc(Cl)c1)cc(=O)n2C [tipifarnib]
In short: as §1

mubritinib = compound: FC(F)(F)c1ccc(/C=C/c2nc(COc3ccc(CCCCn4ccnn4)cc3)co2)cc1 [mubritinib]
In short: as §1

[6] = compound: NC(=O)Nc1cc(-c2cccc(F)c2)sc1C(=O)N[C@H]1CCCNC1
In short: as §1

[7] = compound: NC(=O)c1cnc(N[C@@H]2CCCC[C@@H]2N)nc1Nc1cccc(-n2nccn2)c1
In short: as §1

[8] = compound: NC1(c2ccc(-c3nc4ccn5c(=O)[nH]nc5c4cc3-c3ccccc3)cc2)CCC1
In short: as §1

[9] = compound: NCC(=O)Nc1ccc(-n2nc(C(F)(F)F)cc2-c2ccc3c(ccc4ccccc43)c2)cc1
In short: as §1

entinostat = compound: Nc1ccccc1NC(=O)c1ccc(CNC(=O)OCc2cccnc2)cc1 [entinostat]
In short: as §1

vorinostat = compound: O=C(CCCCCCC(=O)Nc1ccccc1)NO [vorinostat]
In short: as §1

citarinostat = compound: O=C(CCCCCCNC(=O)c1cnc(N(c2ccccc2)c2ccccc2Cl)nc1)NO [citarinostat]
In short: as §1

silmitasertib = compound: O=C(O)c1ccc2c(c1)nc(Nc1cccc(Cl)c1)c1ccncc12 [silmitasertib]
In short: as §1

[10] = compound: O=C1NC(=O)C(c2cnc3ccccn23)=C1c1cn2c3c(cc(F)cc13)CN(C(=O)N1CCCCC1)CC2
In short: as §1

[11] = compound: c1cc(OCCN2CCCCC2)cc(-c2n[nH]c3ccc(-c4nnc[nH]4)cc23)c1
In short: as §1

UniProt O75792, sequence (O75792 whole entry, looked up): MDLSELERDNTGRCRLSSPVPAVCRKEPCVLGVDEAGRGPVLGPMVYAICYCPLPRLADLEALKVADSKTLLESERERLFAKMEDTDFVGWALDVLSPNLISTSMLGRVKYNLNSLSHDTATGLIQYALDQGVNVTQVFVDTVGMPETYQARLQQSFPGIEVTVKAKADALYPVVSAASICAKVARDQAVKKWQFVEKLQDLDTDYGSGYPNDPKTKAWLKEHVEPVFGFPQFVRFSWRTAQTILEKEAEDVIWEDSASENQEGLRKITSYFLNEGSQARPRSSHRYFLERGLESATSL
UniProt Q8NEM2, sequence (Q8NEM2 whole entry, looked up): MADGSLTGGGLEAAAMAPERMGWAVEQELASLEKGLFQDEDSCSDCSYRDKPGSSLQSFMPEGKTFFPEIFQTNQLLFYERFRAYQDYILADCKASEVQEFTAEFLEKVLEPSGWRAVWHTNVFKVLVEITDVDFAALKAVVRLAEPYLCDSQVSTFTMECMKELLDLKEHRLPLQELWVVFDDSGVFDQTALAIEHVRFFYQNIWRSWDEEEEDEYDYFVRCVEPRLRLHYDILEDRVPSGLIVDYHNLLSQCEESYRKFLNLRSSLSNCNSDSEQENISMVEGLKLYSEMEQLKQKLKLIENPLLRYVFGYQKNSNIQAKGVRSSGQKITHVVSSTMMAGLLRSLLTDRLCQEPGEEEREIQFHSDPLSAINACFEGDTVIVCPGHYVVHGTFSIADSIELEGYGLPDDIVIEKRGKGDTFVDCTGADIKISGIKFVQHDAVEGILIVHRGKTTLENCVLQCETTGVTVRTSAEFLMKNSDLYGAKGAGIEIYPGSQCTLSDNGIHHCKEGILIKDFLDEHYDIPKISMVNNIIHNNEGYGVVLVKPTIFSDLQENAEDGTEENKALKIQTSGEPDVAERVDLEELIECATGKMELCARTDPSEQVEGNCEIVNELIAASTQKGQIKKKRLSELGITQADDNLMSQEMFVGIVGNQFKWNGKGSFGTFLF
UniProt Q8N0T1, sequence (Q8N0T1 whole entry, looked up): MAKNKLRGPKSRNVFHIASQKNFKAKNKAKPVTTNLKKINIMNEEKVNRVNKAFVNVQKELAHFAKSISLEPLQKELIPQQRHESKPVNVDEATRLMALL
UniProt P46063, sequence (P46063 whole entry, looked up): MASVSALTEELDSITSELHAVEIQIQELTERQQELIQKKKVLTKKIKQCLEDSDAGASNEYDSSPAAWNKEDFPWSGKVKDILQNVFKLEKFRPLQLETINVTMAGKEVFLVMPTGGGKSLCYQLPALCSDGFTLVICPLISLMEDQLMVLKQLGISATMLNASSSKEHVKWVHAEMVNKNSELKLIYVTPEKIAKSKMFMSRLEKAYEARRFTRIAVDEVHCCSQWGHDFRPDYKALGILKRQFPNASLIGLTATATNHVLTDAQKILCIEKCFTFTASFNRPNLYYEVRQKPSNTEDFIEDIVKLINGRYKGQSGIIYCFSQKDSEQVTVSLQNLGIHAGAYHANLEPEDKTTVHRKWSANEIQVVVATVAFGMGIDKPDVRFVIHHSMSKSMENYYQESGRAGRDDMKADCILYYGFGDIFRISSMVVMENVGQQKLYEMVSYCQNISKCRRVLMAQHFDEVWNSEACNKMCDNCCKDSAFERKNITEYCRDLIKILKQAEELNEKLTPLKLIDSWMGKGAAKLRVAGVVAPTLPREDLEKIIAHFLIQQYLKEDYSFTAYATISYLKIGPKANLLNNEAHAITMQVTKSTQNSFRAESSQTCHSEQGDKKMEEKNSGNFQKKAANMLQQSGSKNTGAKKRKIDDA
UniProt P61586, sequence (P61586 whole entry, looked up): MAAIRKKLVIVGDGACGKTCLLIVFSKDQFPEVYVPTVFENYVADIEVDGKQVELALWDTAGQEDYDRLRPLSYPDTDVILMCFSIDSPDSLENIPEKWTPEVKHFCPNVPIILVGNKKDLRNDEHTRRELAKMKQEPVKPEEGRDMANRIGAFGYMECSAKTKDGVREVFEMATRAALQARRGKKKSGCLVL
UniProt P05543, sequence (P05543 whole entry, looked up): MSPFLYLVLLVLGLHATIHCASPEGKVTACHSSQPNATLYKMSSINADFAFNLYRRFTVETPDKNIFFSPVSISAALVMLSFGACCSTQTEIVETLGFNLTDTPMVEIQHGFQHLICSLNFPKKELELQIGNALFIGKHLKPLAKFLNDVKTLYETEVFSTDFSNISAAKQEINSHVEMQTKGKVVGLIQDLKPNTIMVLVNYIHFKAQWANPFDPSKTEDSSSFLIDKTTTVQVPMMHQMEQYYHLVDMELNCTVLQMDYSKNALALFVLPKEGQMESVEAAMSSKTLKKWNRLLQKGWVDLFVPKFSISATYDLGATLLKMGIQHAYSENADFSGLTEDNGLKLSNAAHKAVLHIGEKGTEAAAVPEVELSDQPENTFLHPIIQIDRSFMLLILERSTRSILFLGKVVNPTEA

Target	log2 fold change (bafetinib)	log2 fold change [1]	log2 fold change (nilotinib)	log2 fold change [2]	log2 fold change (dasatinib)	log2 fold change [3]	log2 fold change [4]	log2 fold change [5]	log2 fold change (tipifarnib)	log2 fold change (mubritinib)	log2 fold change [6]	log2 fold change [7]	log2 fold change [8]	log2 fold change [9]	log2 fold change (entinostat)	log2 fold change (vorinostat)	log2 fold change (citarinostat)	log2 fold change (silmitasertib)	log2 fold change [10]	log2 fold change [11]
SERPINA7 (UniProt P05543)	-0.191	-0.152	0.05	0.115	0.098	0.392	0.238	0.001	0.104	-0.247	-0.062	0.132	0.234	-0.075	-0.084	-0.164	-0.011	0.091	0.089	0.367
RECQL (UniProt P46063)	0.005	-0.019	0.025	0.006	-0.043	-0.033	0.055	-0.006	-0.034	0.017	0.034	-0.076	-0.047	-0.033	0.001	0.045	0.092	-0.028	-0.019	-0.03
RPS18 (UniProt P62269)	0.214	-0.015	-0.001	0.198	0.069	-0.054	-0.088	-0.001	0.031	-0.022	-0.032	0.08	0.122	0.049	-0.083	0.023	-0.093	0	0.069	-0.145
RHOA (UniProt P61586)	-0.149	-0.051	0.154	0.001	0.001	0.014	0.04	0.012	0	0.029	-0.01	0.036	0.204	0.123	-0.019	-0.16	-0.047	-0.136	-0.057	0.104
RPS2 (UniProt P15880)	0.284	0	0	0.198	0.13	-0.035	-0.216	-0.105	0.077	-0.095	0.035	0.081	0.195	0.089	-0.036	0.001	-0.079	0.01	0.086	-0.189
SHCBP1 (UniProt Q8NEM2)	-0.017	0.041	-0.207	-0.459 (active)	-0.091	0.003	0.223	0.004	0.299	0.1	0.01	-0.017	-0.107	-0.08	-0.063	0.039	0.136	0.025	-0.087	-0.091
RBIS (UniProt Q8N0T1)	0.012	-0.058	-0.058	0.101	0.008	-0.079	0.023	0.004	-0.02	0.021	-0.021	-0.029	0.02	0.02	0.019	0.014	0.092	-0.009	-0.002	-0.078
RNASEH2A (UniProt O75792)	-0.111	-0.303 (active)	-0.025	0.024	-0.159	-0.047	0.056	0.038	-0.003	0.059	-0.017	-0.06	-0.181	-0.109	0.037	-0.145	0.015	0.014	-0.208	-0.015
